# Active and inactive are the calls of the source. Rule for the calls: active = hit-call score of the fitted dose curve at least 0.9, where 1 is the maximum; inactive = score below 0.9.
# What was measured:
# Conditions in all cases: mRNA level, 48 h; actives raise or lower the signal
# [1] = read-out: cysteine-aspartic acid protease (CASP8), CASP8 (gene 841); assay: LTEA_HepaRG_CASP8: Life Technologies and Expression Analysis (LTEA) Assay for cysteine-aspartic acid protease (CASP8) using HepaRG (AID 2283480)
# Procedure, shortened: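 Differentiated HepaRG cells in serum-free induction medium, 48 h exposure, eight-point half-log series from 100 uM in 0.5% DMSO, duplicates. CASP8 mRNA by qRT-PCR, normalized to ACTB, GAPDH, POLR2A; bidirectional fit versus DMSO.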
# [2] = read-out: Cytochrome P450 (CYP2B6), CYP2B6 (gene 1555); assay: LTEA_HepaRG_CYP2B6: Life Technologies and Expression Analysis (LTEA) Assay for Cytochrome P450 (CYP2B6) using HepaRG (AID 2283481)
# Procedure, shortened: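 Differentiated HepaRG cells, serum-free induction medium, exposed 48 h in duplicate to 8-point half-log concentrations from 100 uM in 0.5% DMSO. CYP2B6 mRNA by qRT-PCR, normalized to ACTB, GAPDH, POLR2A; bidirectional fit versus DMSO.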
# [3] = read-out: Cytochrome P450 2C19 (Homo sapiens) (UniProt P33261); assay: LTEA_HepaRG_CYP2C19: Life Technologies and Expression Analysis (LTEA) Assay for CYP2C19 using HepaRG (AID 2283482)
# Procedure, shortened: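 Differentiated human HepaRG cells were exposed for 48 h in serum-free induction medium to 8 concentrations (top 100 uM, half-log steps, 0.5% DMSO). CYP2C19 mRNA was measured by qRT-PCR, normalized to ACTB/GAPDH/POLR2A, and fitted bidirectionally against DMSO.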
# CYP2C8 (gene 1558) = assay: LTEA_HepaRG_CYP2C8: Life Technologies and Expression Analysis (LTEA) Assay for CYP2C8 using HepaRG (AID 2283483)
# Procedure, shortened: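 Differentiated HepaRG cells in serum-free induction medium exposed 48 h in duplicate to 8 half-log concentrations from 100 uM in 0.5% DMSO. CYP2C8 mRNA by qRT-PCR normalized to ACTB, GAPDH, POLR2A; bidirectional fit versus DMSO.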
# CYP2C9 (gene 1559) = assay: LTEA_HepaRG_CYP2C9: Life Technologies and Expression Analysis (LTEA) Assay for CYP2C9 using HepaRG (AID 2283484)
# Procedure, shortened: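 Differentiated human HepaRG cells in serum-free induction medium were exposed 48 h to chemicals in 8-point half-log series from 100 uM (0.5% DMSO), in duplicate. CYP2C9 mRNA was measured by qRT-PCR, normalized to ACTB/GAPDH/POLR2A, with bidirectional fitting versus DMSO.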
# CYP2E1 (gene 1571) = assay: LTEA_HepaRG_CYP2E1: Life Technologies and Expression Analysis (LTEA) Assay for CYP2E1 using HepaRG (AID 2283485)
# Procedure, shortened: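 HepaRG cells, plated 48 h, then exposed 48 h in serum-free induction medium to eight half-log concentrations from 100 uM in 0.5% DMSO, duplicate. CYP2E1 mRNA by qRT-PCR, normalized to ACTB/GAPDH/POLR2A; bidirectional fit versus DMSO.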
# CYP4A11 (gene 1579) = assay: LTEA_HepaRG_CYP4A11: Life Technologies and Expression Analysis (LTEA) Assay for CYP4A11 using HepaRG (AID 2283486)
# Procedure, shortened: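 Differentiated HepaRG cells, serum-free induction medium, exposed 48 h in duplicate to 8-point half-log series from 100 uM in 0.5% DMSO. CYP4A11 mRNA measured by qRT-PCR, normalized to ACTB, GAPDH, POLR2A; bidirectional fit versus DMSO.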
# [4] = read-out: Cytochrome P450 3A4 (Homo sapiens) (UniProt P08684); assay: LTEA_HepaRG_CYP3A4: Life Technologies and Expression Analysis (LTEA) Assay for CYP3A4 using HepaRG (AID 2283487)
# Procedure, shortened: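 HepaRG, 48 h exposure, 8-pt CRC from 100 uM (half-log), 0.5% DMSO, duplicates; serum-free induction medium. Readout: CYP3A4 mRNA, qRT-PCR, ACTB/GAPDH/POLR2A normalization. Bidirectional fit vs DMSO.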
# [5] = read-out: DNA damage-inducible transcript 3 (DDIT3), DDIT3 (gene 1649); assay: LTEA_HepaRG_DDIT3: Life Technologies and Expression Analysis (LTEA) Assay for DNA damage-inducible transcript 3 (DDIT3) using HepaRG (AID 2283488)
# Procedure, shortened: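 HepaRG cells, 48 h after plating, exposed 48 h in serum-free induction medium to 8 half-log concentrations up to 100 uM in 0.5% DMSO, in duplicate. DDIT3 mRNA measured by TaqMan qRT-PCR, normalized to ACTB, GAPDH and POLR2A. Fitted bidirectionally against DMSO.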
# [6] = read-out: Pro-epidermal growth factor (Homo sapiens) (UniProt P01133); assay: LTEA_HepaRG_EGF: Life Technologies and Expression Analysis (LTEA) Assay for Epidermal growth factor (EGF) using HepaRG (AID 2283489)
# Procedure, shortened: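 Differentiated human HepaRG cells, plated 48 h then switched to serum-free induction medium, were exposed for 48 h to test chemicals (8-point half-log series, top 100 uM, 0.5% DMSO). EGF mRNA was quantified by qRT-PCR, normalized to ACTB, GAPDH, POLR2A.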
# Cytochrome P450 2C19 (Homo sapiens), sequence (P33261 whole entry, looked up): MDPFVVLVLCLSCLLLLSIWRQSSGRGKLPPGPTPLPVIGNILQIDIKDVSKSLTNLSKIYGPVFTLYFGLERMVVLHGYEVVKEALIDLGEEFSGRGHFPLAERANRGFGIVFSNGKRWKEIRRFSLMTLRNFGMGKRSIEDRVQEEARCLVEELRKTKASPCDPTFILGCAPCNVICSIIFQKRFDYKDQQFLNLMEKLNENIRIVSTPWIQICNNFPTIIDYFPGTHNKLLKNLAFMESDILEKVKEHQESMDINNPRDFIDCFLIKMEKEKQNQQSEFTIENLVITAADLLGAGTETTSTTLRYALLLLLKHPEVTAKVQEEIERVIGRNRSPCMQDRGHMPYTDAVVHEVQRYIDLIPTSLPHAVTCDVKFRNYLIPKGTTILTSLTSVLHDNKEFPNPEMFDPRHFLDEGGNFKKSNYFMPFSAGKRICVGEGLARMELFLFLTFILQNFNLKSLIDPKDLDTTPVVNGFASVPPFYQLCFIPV
# Cytochrome P450 3A4 (Homo sapiens), sequence (P08684 whole entry, looked up): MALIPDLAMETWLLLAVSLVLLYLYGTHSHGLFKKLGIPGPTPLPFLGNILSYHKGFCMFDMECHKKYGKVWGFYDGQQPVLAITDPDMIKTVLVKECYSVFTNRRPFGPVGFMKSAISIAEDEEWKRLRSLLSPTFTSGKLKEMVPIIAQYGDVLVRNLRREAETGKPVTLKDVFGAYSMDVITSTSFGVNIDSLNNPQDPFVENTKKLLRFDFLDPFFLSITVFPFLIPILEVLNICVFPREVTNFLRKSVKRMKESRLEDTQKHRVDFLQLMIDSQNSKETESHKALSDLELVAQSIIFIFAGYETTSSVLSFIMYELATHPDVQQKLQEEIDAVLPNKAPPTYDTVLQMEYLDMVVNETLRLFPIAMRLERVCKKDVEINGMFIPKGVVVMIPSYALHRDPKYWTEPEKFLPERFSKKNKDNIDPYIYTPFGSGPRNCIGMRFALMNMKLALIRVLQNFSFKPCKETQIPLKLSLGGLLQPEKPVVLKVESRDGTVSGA
compound,measurement,setting,value
CCC12COCN1COC2,outcome,[1],inactive
same,outcome,[2],inactive
same,outcome,[3],inactive
same,outcome,CYP2C8 (gene 1558),inactive
same,outcome,CYP2C9 (gene 1559),inactive
same,outcome,CYP2E1 (gene 1571),inactive
same,outcome,CYP4A11 (gene 1579),inactive
same,outcome,[4],inactive
same,outcome,[5],inactive
same,outcome,[6],inactive
ClC1=C(Cl)[C@]2(Cl)[C@H]3[C@H]([C@@H]4C=C[C@H]3C4)[C@@]1(Cl)C2(Cl)Cl,outcome,[1],inactive
same,AC50,[2],2.2 µM (active)
same,AC50,[3],3.63 µM (active)
same,AC50,CYP2C8 (gene 1558),1.45 µM (active)
same,outcome,CYP2C9 (gene 1559),inactive
same,AC50,CYP2E1 (gene 1571),23 µM (active)
same,AC50,CYP4A11 (gene 1579),29.6 µM (active)
same,AC50,[4],4.36 µM (active)
same,outcome,[5],inactive
Cc1ccc([N+](=O)[O-])cc1,outcome,[1],inactive
same,AC50,[2],0.744 µM (active)
same,AC50,[3],1.87 µM (active)
same,outcome,CYP2C8 (gene 1558),inactive
same,outcome,CYP2C9 (gene 1559),inactive
same,AC50,CYP2E1 (gene 1571),20.2 µM (active)
same,AC50,CYP4A11 (gene 1579),1.58 µM (active)
same,AC50,[4],1.39 µM (active)
same,outcome,[5],inactive
same,outcome,[6],inactive
C[N+](C)(C)CC1CO1 (centres undefined),outcome,[1],inactive
same,outcome,[2],inactive
same,outcome,[3],inactive
same,outcome,CYP2C8 (gene 1558),inactive
same,outcome,CYP2C9 (gene 1559),inactive
same,outcome,CYP2E1 (gene 1571),inactive
same,outcome,CYP4A11 (gene 1579),inactive
same,outcome,[4],inactive
same,outcome,[5],inactive
same,outcome,[6],inactive
OCCCl,outcome,[1],inactive
same,AC50,[2],50 µM (active)
same,outcome,[3],inactive
same,outcome,CYP2C8 (gene 1558),inactive
same,outcome,CYP2C9 (gene 1559),inactive
same,outcome,CYP2E1 (gene 1571),inactive
same,outcome,CYP4A11 (gene 1579),inactive
same,outcome,[4],inactive
same,outcome,[5],inactive
CCCCCCCCOC(=O)c1ccc(C(=O)OCCCCCCCC)c(C(=O)OCCCCCCCC)c1,outcome,[1],inactive
same,AC50,[2],22.4 µM (active)
same,outcome,[3],inactive
same,outcome,CYP2C8 (gene 1558),inactive
same,outcome,CYP2C9 (gene 1559),inactive
same,outcome,CYP2E1 (gene 1571),inactive
same,outcome,CYP4A11 (gene 1579),inactive
same,outcome,[4],inactive
same,outcome,[5],inactive
O=C1CCCO1,AC50,[1],78.5 µM (active)
same,outcome,[2],inactive
same,outcome,[3],inactive
same,outcome,CYP2C8 (gene 1558),inactive
same,outcome,CYP2C9 (gene 1559),inactive
same,outcome,CYP2E1 (gene 1571),inactive
same,AC50,CYP4A11 (gene 1579),0.0449 µM (active)
same,outcome,[4],inactive
same,outcome,[5],inactive
CCCCC(CC)COC(=O)c1ccc(C(=O)OCC(CC)CCCC)c(C(=O)OCC(CC)CCCC)c1 (centres undefined),outcome,[1],inactive
same,outcome,[2],inactive
same,outcome,[3],inactive
same,outcome,CYP2C8 (gene 1558),inactive
same,outcome,CYP2C9 (gene 1559),inactive
same,outcome,CYP2E1 (gene 1571),inactive
same,outcome,CYP4A11 (gene 1579),inactive
same,outcome,[4],inactive
same,outcome,[5],inactive
same,outcome,[6],inactive
Nc1ccc(Cc2ccc(N)cc2)cc1,outcome,[1],inactive
same,AC50,[2],11.5 µM (active)
same,AC50,[3],14.5 µM (active)
same,outcome,CYP2C8 (gene 1558),inactive
same,AC50,CYP2C9 (gene 1559),20 µM (active)
same,outcome,CYP2E1 (gene 1571),inactive
same,outcome,CYP4A11 (gene 1579),inactive
same,outcome,[4],inactive
same,outcome,[5],inactive
same,outcome,[6],inactive
OCCOCCO,outcome,[1],inactive
same,AC50,[2],0.128 µM (active)
same,outcome,[3],inactive
same,outcome,CYP2C8 (gene 1558),inactive
same,outcome,CYP2C9 (gene 1559),inactive
same,outcome,CYP2E1 (gene 1571),inactive
same,outcome,CYP4A11 (gene 1579),inactive
same,outcome,[4],inactive
same,outcome,[5],inactive
Oc1ccccc1Cl,outcome,[1],inactive
same,outcome,[2],inactive
same,outcome,[3],inactive
same,outcome,CYP2C8 (gene 1558),inactive
same,outcome,CYP2C9 (gene 1559),inactive
same,outcome,CYP2E1 (gene 1571),inactive
same,outcome,CYP4A11 (gene 1579),inactive
same,outcome,[4],inactive
same,outcome,[5],inactive
same,outcome,[6],inactive
O=[N+]([O-])C(Br)(CO)CO,outcome,[1],inactive
same,outcome,[2],inactive
same,outcome,[3],inactive
same,outcome,CYP2C8 (gene 1558),inactive
same,outcome,CYP2C9 (gene 1559),inactive
same,outcome,CYP2E1 (gene 1571),inactive
same,outcome,CYP4A11 (gene 1579),inactive
same,outcome,[4],inactive
same,outcome,[5],inactive
CN(C)c1ccccc1,outcome,[1],inactive
same,AC50,[2],33.4 µM (active)
same,outcome,[3],inactive
same,outcome,CYP2C8 (gene 1558),inactive
same,outcome,CYP2C9 (gene 1559),inactive
same,outcome,CYP2E1 (gene 1571),inactive
same,outcome,CYP4A11 (gene 1579),inactive
same,outcome,[4],inactive
same,outcome,[5],inactive
same,outcome,[6],inactive
Nc1ccc(N=Nc2ccccc2)cc1,AC50,[1],17.3 µM (active)
same,AC50,[2],13.1 µM (active)
same,AC50,[3],14.4 µM (active)
same,AC50,CYP2C8 (gene 1558),17.3 µM (active)
same,AC50,CYP2C9 (gene 1559),14.7 µM (active)
same,AC50,CYP2E1 (gene 1571),23.7 µM (active)
same,AC50,CYP4A11 (gene 1579),13.3 µM (active)
same,AC50,[5],32.4 µM (active)
same,outcome,[6],inactive
CC(C)(OOC(C)(C)c1ccccc1)c1ccccc1,outcome,[1],inactive
same,AC50,[2],7.24 µM (active)
same,AC50,[3],30 µM (active)
same,AC50,CYP2C8 (gene 1558),25.4 µM (active)
same,outcome,CYP2C9 (gene 1559),inactive
same,AC50,CYP2E1 (gene 1571),35.1 µM (active)
same,outcome,CYP4A11 (gene 1579),inactive
same,AC50,[4],23.9 µM (active)
same,outcome,[5],inactive
same,outcome,[6],inactive
COC(=O)c1ccccc1N,outcome,[1],inactive
same,outcome,[2],inactive
same,outcome,[3],inactive
same,outcome,CYP2C8 (gene 1558),inactive
same,outcome,CYP2C9 (gene 1559),inactive
same,outcome,CYP2E1 (gene 1571),inactive
same,outcome,CYP4A11 (gene 1579),inactive
same,outcome,[4],inactive
same,outcome,[5],inactive
same,outcome,[6],inactive
CC(C)(C)C(O)(CCc1ccc(Cl)cc1)Cn1cncn1 (centres undefined),outcome,[1],inactive
same,AC50,[2],91.4 µM (active)
same,AC50,[3],12.1 µM (active)
same,AC50,CYP2C8 (gene 1558),11.4 µM (active)
same,AC50,CYP2C9 (gene 1559),85.9 µM (active)
same,AC50,CYP2E1 (gene 1571),50 µM (active)
same,AC50,CYP4A11 (gene 1579),55.2 µM (active)
same,AC50,[4],2.86 µM (active)
same,outcome,[6],inactive
[As]#[In],outcome,[1],inactive
same,AC50,[2],39 µM (active)
same,outcome,[3],inactive
same,outcome,CYP2C8 (gene 1558),inactive
same,outcome,CYP2C9 (gene 1559),inactive
same,outcome,CYP4A11 (gene 1579),inactive
same,outcome,[4],inactive
same,outcome,[5],inactive
CCC(C)c1ccc(O)cc1 (centres undefined),outcome,[1],inactive
same,outcome,[2],inactive
same,outcome,[3],inactive
same,outcome,CYP2C8 (gene 1558),inactive
same,outcome,CYP2C9 (gene 1559),inactive
same,outcome,CYP2E1 (gene 1571),inactive
same,outcome,CYP4A11 (gene 1579),inactive
same,outcome,[4],inactive
same,outcome,[5],inactive
same,outcome,[6],inactive
O=Cc1ccco1,outcome,[1],inactive
same,outcome,[3],inactive
same,outcome,CYP2C8 (gene 1558),inactive
same,outcome,CYP2C9 (gene 1559),inactive
same,outcome,CYP2E1 (gene 1571),inactive
same,outcome,CYP4A11 (gene 1579),inactive
same,outcome,[4],inactive
same,outcome,[5],inactive
same,outcome,[6],inactive

# Reference: PubChem BioAssay (EPA / NIEHS)
